# GLS inhibitor = qHTS for Inhibitors of Glutaminase (GLS); 0.21% of 410,000 active; Glutaminase kidney isoform, mitochondrial (Homo sapiens), O94925; AID 624170, 2012; GLS enzymatic activity, qHTS titration; Potency, µM (highest dose often 45.5 µM), hits mostly inhibitors
#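 hKGA in 45 mM KH2PO4 (pH 8.2), 0.02% Tween-20 with compound, then 1mM L-Glutamine (stock as added) plus glutamate oxidase/HRP/Amplex red coupling mix. Fluorescence read initially and after 30 min at RT; signal change reflects glutamate formation.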
# HP1b chromo inh = HTS for Inhibitors of HP1-beta Chromodomain Interactions with Methylated Histone Tails; Potency, µM (top dose mostly 114 µM), most hits filed as inhibitors; AlphaScreen HP1-beta / biotin-H3K9me3 peptide binding; 0.56% of 390,000 active; Chromobox protein homolog 1 (Homo sapiens), P83916; AID 540317, 2011; further: nearly all actives have a fitted effect of over 70% in size
#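 HP1-beta protein (50 nM final) preincubated 30 min at room temperature with biotinylated H3(1-18)K9me3 peptide (50 nM) in PBS pH 7.4, 0.01% Tween-20, then compound added for 30 min. AlphaScreen streptavidin donor/nickel chelate acceptor beads (10 ug/mL final), 30 min dark, luminescence read.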
# G9a inh = qHTS Assay for Inhibitors of Histone Lysine Methyltransferase G9a. Histone-lysine N-methyltransferase EHMT2 (Homo sapiens), Q96KQ7. G9a H3K9 monomethylation, AlphaScreen, 2 h. Potency, µM (doses to about 102 µM), most hits filed as inhibitors. 8.8% of 350,000 active. AID 504332, 2011; further: nearly all actives have a fitted effect of over 75% in size
#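 Compounds were preincubated with 20 nM G9a for 15 min, after which biotinylated H3K9 peptide (500 nM) and SAM (20 uM) started a 2 h room-temperature reaction. Monomethylated product was quantified by antibody-based AlphaScreen chemiluminescence.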
# JMJD2A Tudor inh = qHTS Assay for Inhibitors of JMJD2A-Tudor Domain; 4.4% of 390,000 active; AID 504339, 2011; AlphaScreen JMJD2A-Tudor / H3K4me3 peptide binding; Lysine-specific demethylase 4A (Homo sapiens), O75164; Potency, µM (doses to about 114 µM), usual class: inhibitors; further: nearly all actives have a fitted effect of over 50% in size
# BAZ2B inh = qHTS Assay for Inhibitors of BAZ2B; 4.4% of 360,000 active; Potency, µM (series often up to 114 µM), most hits filed as inhibitors; Bromodomain adjacent to zinc finger domain protein 2B (Homo sapiens), Q9UIF8; AlphaScreen BAZ2B-H3K14Ac peptide displacement; further: nearly all actives have a fitted effect of over 60% in size
#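 AlphaScreen displacement: compounds (up to 110uM) incubated 30 min at room temperature with a preformed 50 nM BAZ2B/50 nM biotinylated H3K14Ac peptide complex in PBS pH 7.4 with Tween-20. Donor and acceptor beads at 10 ug/mL final added, 20 min light-protected before reading.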
# 12-hLO cuvette = Cuvette-Based Assay for Inhibitors of 12-hLO (12-human lipoxygenase): 8HQ Series - Round 1; purified 12-hLO, cuvette UV 234 nm product formation; Potency, µM, hits mostly inhibitors; shares compounds with BAZ2B inh; AID 2163, 2009; 60% of 35 active;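 active means compounds that slowed 12-hLO product formation enough to yield a measured IC50 potency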
# Target sequence (P18054 whole entry, looked up): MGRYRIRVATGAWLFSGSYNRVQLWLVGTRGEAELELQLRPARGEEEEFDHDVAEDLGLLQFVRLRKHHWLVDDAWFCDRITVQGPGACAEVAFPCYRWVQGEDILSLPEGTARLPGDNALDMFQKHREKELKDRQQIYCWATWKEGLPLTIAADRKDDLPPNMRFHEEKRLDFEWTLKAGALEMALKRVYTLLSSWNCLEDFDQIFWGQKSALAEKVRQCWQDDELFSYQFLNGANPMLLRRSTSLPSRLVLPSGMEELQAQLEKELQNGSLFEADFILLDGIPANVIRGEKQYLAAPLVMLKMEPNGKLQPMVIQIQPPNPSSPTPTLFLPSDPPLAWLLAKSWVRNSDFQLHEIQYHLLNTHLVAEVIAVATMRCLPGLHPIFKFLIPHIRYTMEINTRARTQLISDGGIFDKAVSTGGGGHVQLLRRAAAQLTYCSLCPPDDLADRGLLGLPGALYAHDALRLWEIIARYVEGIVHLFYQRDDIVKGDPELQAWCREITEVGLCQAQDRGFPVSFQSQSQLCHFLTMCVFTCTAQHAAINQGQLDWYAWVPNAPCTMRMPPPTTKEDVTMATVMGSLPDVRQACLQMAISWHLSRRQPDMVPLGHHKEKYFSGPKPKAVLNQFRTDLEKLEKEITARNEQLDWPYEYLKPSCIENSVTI
# KDM4E inh = Inhibitors of Human Jumonji Domain Containing 2E (JMJD2E): 8HQs - Round 1; shares compounds with BAZ2B inh; Potency, µM (top dose mostly 57 µM), usual class: inhibitors; JMJD2E demethylase, FDH-coupled NADH fluorescence (FDH is formaldehyde dehydrogenase); 89% of 130 active
# ME-1 prolif = qHTS Assay for Compounds Blocking the Interaction Between CBF-beta and RUNX1 for the Treatment of Acute Myeloid Leukemia: ME-1 cellular proliferation. Potency, µM (series often up to 56.1 µM), hits mostly inhibitors. shares compounds with BAZ2B inh. ME-1 cell proliferation, ATP luminescence, 48 h. AID 504370, 2011. 20% of 140 active
# A number is an active result; – = inactive; ? = inconclusive; · = not tested or not shown; [ ] = dose if it differs, or a comment. This is a sample that favours compounds with a hit; in the whole collection about 10% have one here. Unless noted, the call rests on the fitted dose curve; in most records, active means well fitted curve in the direction sought with a large enough effect; inconclusive means small, poorly fitted or top-dose-only effect, or another doubt; inactive means no such curve, though single readings can be large; an effect the other way counts as inactive or inconclusive.
SMILES,GLS inhibitor,HP1b chromo inh,G9a inh,JMJD2A Tudor inh,BAZ2B inh,ME-1 prolif,others
Cc1ccc2nc(-c3ccc(NC(=O)Cc4ccccc4)cc3)sc2c1,–,–,–,–,–,·,
Cc1cc(C(=O)N2CCN(c3cccc(Cl)c3)CC2)c2c(C)nn(-c3ccccc3Cl)c2n1,–,–,–,–,–,·,
COC(=O)/C=C1\N/C(=N/c2nc(C)c3cc(OC)ccc3n2)NC1=O,–,–,–,–,–,·,
NNC(=O)Cn1nnc(-c2ccc(C(F)(F)F)cc2)n1,–,–,–,–,–,·,
Nc1nc(-c2ccccc2)c(N=Nc2cccnc2)s1,–,?,39.8µM,–,7.94µM,–,
CCOc1cccc2sc(N(CCN(C)C)C(=O)c3ccc(Br)s3)nc12,–,–,–,–,–,·,
O=[N+]([O-])c1cc2c(cc1/C=N/n1c(-c3ccccn3)n[nH]c1=S)OCO2,–,?,0.794µM,3.98µM,7.08µM,?,
O=C(CCNC(=O)c1ccccc1Cl)NCC12CC3CC(CC(C3)C1)C2,–,–,–,–,–,·,
COCc1cc(O)c(O)c(O)c1-c1c(COC)cc(O)c(O)c1O,·,·,1µM,·,·,–,
COc1cccc2c1NC(C(=O)O)C1CC=CC21 (centres undefined),2.82µM,20µM,2.51µM,8.91µM,3.55µM,?,
CCC(=O)NC(c1cccs1)c1cc([N+](=O)[O-])c2cccnc2c1OC (centres undefined),?,·,?,·,?,·,12-hLO cuvette=–;KDM4E inh=4.57µM
CC(=O)NC(c1ccco1)c1cc(F)c2cccnc2c1O (centres undefined),–,–,–[12.7 µM],56.2µM,20µM,·,12-hLO cuvette=5µM;KDM4E inh=28.9µM
COCCCN1CCN(C2Cc3ccccc3Sc3ccc(Cl)cc32)CC1 (centres undefined),–,–,?,22.4µM,?,–,
CC(=O)NC(C)c1cc(Cl)c2cccnc2c1O (centres undefined),–,–,–[12.7 µM],79.4µM,35.5µM,·,12-hLO cuvette=–;KDM4E inh=28.9µM
O=C1c2ccccc2NC(c2ccc(-c3ccc(F)cc3)o2)N1O (centres undefined),–,–,–[0.501 µM],–,–,·,
CCCN1C(=O)c2cc(C(=O)NC3CCCCCC3)ccc2C1O (centres undefined),–,–,?,–,–,·,
Cc1cccc(C)c1NC1=NC2(CCCCC2)N=C(N)N1,·,–,?,–,–,·,
O=C(NC1CCCC1)C1CCN(C(=O)c2cccc(Cl)c2)CC1,–,–,–,–,–,·,
CC(=O)NCc1cc(Cl)c2cccnc2c1O,·,·,–[12.7 µM],·,10µM,·,12-hLO cuvette=–;KDM4E inh=20.4µM
CCOC(=O)c1ccc(N2C(=O)c3n[nH]c(-c4ccco4)c3C2c2ccc(C(=O)OC)cc2)cc1 (centres undefined),–,–,?,?,·,·,
Cc1cc(=O)cc2oc3cc(N)c(-c4c(C)cc(O)cc4O)c(C)c3nc1-2,·,·,·,·,·,–,
O=C1c2ccccc2C(=O)c2c(Nc3ccc(CCO)cc3)ccc(O)c21,–,8.91µM,3.55µM,8.91µM,1.78µM,?,
O=C(O)c1cc(O)c2c(c1)[C@H]([C@H]1c3cc(C(=O)O)cc(O)c3C(=O)c3c(O[C@@H]4OC(CO)C(O)C(O)C4O)cccc31)c1cccc(O[C@@H]3OC(CO)C(O)C(O)C3O)c1C2=O (some centres undefined),–,·,–[2.33 µM],·,·,–,
O=c1c(O)cccc2cc(O)c(O)c(O)c12,1.58µM,?,0.562µM,0.891µM,0.794µM,?,
Nc1nc(-c2ccc3c(c2)NC(=O)CO3)cs1,–,–,?,?,?,–,
SMILES,GLS inhibitor,HP1b chromo inh,G9a inh,JMJD2A Tudor inh,BAZ2B inh,ME-1 prolif,others
CCC(=O)NC(C)c1cc(Cl)c2cccnc2c1O (centres undefined),–,–,–[12.7 µM],79.4µM,31.6µM,·,12-hLO cuvette=50µM;KDM4E inh=28.9µM
CCOc1cc(C2c3c(oc4cc(C)c(Cl)cc4c3=O)C(=O)N2Cc2ccco2)ccc1O (centres undefined),–,–,–,–,–,·,
O=C(O)CC(NC(=O)C12CC3CC(CC(C3)C1)C2)c1ccc2c(c1)OCO2 (centres undefined),–,–,?,–,–,·,
COC(=O)c1ccc(NC(=O)CN2CCC(NC(=O)c3ccco3)CC2)cc1,–,–,–,–,–,·,
CC(=O)NC(c1ccco1)c1cc(Cl)c2ccc(Cl)nc2c1O (centres undefined),–,–,?,–,–,·,12-hLO cuvette=–;KDM4E inh=–
COCCn1c(SCC(=O)Nc2ccc(C)cc2)nc2c(oc3ccccc32)c1=O,–,–,–,–,–,·,
COc1cccc2c1C(=O)c1c(O)c3c(c(O)c1C2=O)C[C@@](O)(C(C)=O)C[C@@H]3O[C@H]1C[C@H](N)[C@H](O)[C@H](C)O1,–,–,35.5µM,?,35.5µM,0.251µM,
COCCN(C(=O)CNC(=O)c1ccco1)C(C(=O)NC1CCCCC1)c1cccc(OC)c1 (centres undefined),–,–,?,–,–,·,
CC(=O)NC(c1cccs1)c1cc(F)c2cccnc2c1O (centres undefined),–,–,–[12.7 µM],79.4µM,25.1µM,·,12-hLO cuvette=2µM;KDM4E inh=28.9µM
CC(=O)CCc1oc2ccc(C)cc2c1-c1ccccc1,–,–,–,–,–,·,
NS(=O)(=O)c1ccc(N2CCCC2=O)c([N+](=O)[O-])c1,–,–,?,–,–,·,
CCOC(=O)/C(C#N)=C/c1ccc(OC(=O)c2ccccn2)cc1,–,–,4.47µM,0.794µM,4.47µM,–,
CC(C)(c1cc(Br)c(O)c(Br)c1)c1cc(Br)c(O)c(Br)c1,–,–,–[0.501 µM],89.1µM,56.2µM,–,
Nc1nonc1-n1nnc(C(=O)N/N=C/c2c(Cl)cccc2Cl)c1CN1CCOCC1,–,–,–,–,–,·,
COc1ccc(S(=O)(=O)N2CCOCC2)cc1N=Nc1sc(N)nc1-c1ccccc1,–,?,14.1µM,–,?,–,
Cc1cnc([N+](=O)[O-])n1CCOC(=O)NC(=O)c1ccccc1Cl,–,?,–,–,–,·,
Nc1c(C(=O)Nc2ccccc2)sc2nc(-c3cccnc3)ccc12,·,·,?,·,–,·,
CCc1cccc(NC(=O)CCCCCC2NC(=O)NC2C)c1 (centres undefined),–,0.794µM,1.26µM,0.316µM,0.794µM,–,

# Bioassay records from PubChem.
